Screens: PubChem, National Center for Advancing Translational Sciences (NCATS)
In the library only some 6.8% were active in any assay of this set; here they are far more common.
KB-V1 MDR tox = KB-V1 MDR subline cytotoxicity; KB-V1 MDR cells viability, CellTiter-Glo, 72 h; AID 1347076; actives 3.4% (n = 400,000); Potency, µM (series often up to 46.1 µM), usual class: cytotoxic; further: on the % scale 0 is the no-effect control and ±100 the full control effect; nearly all actives have a fitted effect of over 60% in size
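KB-V1 MDR subline cells in DMEM (phenol-red free, 10% FBS) exposed to compounds in qHTS concentration series for 72 h at 37 degrees C. Viability read by CellTiter-Glo luminescence; concentration-effect curves fitted after normalization and correction.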
PINK1 modulator = PINK1 expression modulation | PINK1 immunofluorescence, high-content cytometry, 24 h | Potency, µM (titrated, usually from 76.6 µM), for the others: top-dose activation (PINK1 increase), usual class: activators | actives 0.2% (n = 410,000); active means well fitted activation curve with a large enough effect; inconclusive means small, poorly fitted or top-dose-only effect; cell line not stated here; further: % of control where 0% means no effect; nearly all actives have a fitted effect of over 65% in size
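Compound titrations (5 concentrations, 24 h) on a stable cell line; DMSO and CCCP controls. Endpoint: fixed-cell PINK1 immunofluorescence with mitochondrial, cell and nuclear markers, scanned by microplate cytometer.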
KB-3-1 cytotox = kills parental KB-3-1 adenocarcinoma cells; KB-3-1 viability, CellTiter-Glo ATP luminescence, 72 h; Potency, µM (titrated, usually from 46.1 µM), hits mostly cytotoxic; actives 1.4% (n = 400,000); AID 1347075; further: on the % scale 0 is the no-effect control and ±100 the full control effect; nearly all actives have a fitted effect of over 60% in size
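Screening of KB-3-1 cells (DMEM, 10% FBS, phenol-red free) ran from lowest to highest compound concentration; after 72 h at 37 °C viability was read luminescently and curves fitted.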
SW480 rereplic = inducers of DNA re-replication in SW480 colon cancer cells; SW480 DNA re-replication, Hoechst DNA content imaging, 48 h; Potency, µM (titrated, usually from 46.1 µM), inactives show at the highest dose re-replication activation, actives largely listed as activators; actives 1.8% (n = 340,000); AID 624297; further: % of control where 0% means no effect; nearly all actives have a fitted effect of over 55% in size
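Readout is total intensity of Hoechst-stained nuclei, excited at 405 nm and collected at 500-530 nm. Compound treatment lasted 48 hr at 37 C in 5% CO2 before staining.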
MCF10A rerep = DNA re-replication induction in MCF 10a cells; AID 624296; MCF 10A DNA re-replication, Hoechst nuclear intensity, 48 h; Potency, µM (doses to about 46.1 µM), inactives show at the highest dose activity, positive = re-replication, most hits filed as activators; actives 2.9% (n = 350,000); further: % of control where 0% means no effect; nearly all actives have a fitted effect of over 50% in size
PTAP TSG101 blk = blocks PTAP/TSG101 interaction to inhibit HIV-1 budding | 340,000 tested, under 10 active | AID 493005 | Potency, µM (titrated, usually from 115 µM), for the others: at the highest dose activity change, negative = inhibition, hits mostly inhibitors | Fluorescence polarization, FITC-PTAP peptide / Tsg101 binding; active means well fitted inhibition curve with a large enough effect in the main read-out, with a control signal flat, not every such curve was filed as active; inconclusive means small, poorly fitted or top-dose-only effect, or effect the other way, or a change in a side signal; inactive means no such curve, though single readings can be large or run the other way; further: % of control where 0% means no effect
Target sequence (Q99816 whole entry, looked up): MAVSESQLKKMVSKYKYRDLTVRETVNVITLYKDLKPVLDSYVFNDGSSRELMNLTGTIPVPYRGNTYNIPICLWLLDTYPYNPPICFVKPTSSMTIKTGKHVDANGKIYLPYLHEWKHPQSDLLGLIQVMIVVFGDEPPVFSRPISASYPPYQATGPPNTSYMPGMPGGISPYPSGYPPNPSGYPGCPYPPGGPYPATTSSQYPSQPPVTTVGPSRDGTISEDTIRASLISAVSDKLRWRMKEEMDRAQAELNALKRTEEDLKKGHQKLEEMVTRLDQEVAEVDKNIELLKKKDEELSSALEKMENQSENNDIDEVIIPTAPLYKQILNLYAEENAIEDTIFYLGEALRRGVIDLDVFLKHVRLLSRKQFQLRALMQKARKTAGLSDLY
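Steps: Tsg101 binding domain dispensed (10 uM final), compounds pinned in DMSO, FITC-labeled PTAP-motif peptide added (50 nM final); after 20 min binding at room temperature, polarization measured.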
Numbers without * were called inactive; [ ] = remark or other dose. Unless noted, the call rests on the fitted dose curve; in most records, active means well fitted curve in the direction sought with a large enough effect; inconclusive means small, poorly fitted or top-dose-only effect, or another doubt; inactive means no such curve, though single readings can be large; an effect the other way counts as inactive or inconclusive. Potency means the concentration at half of the fitted maximal effect.

Results for Cc1cccc(NCc2nc3ccccc3n2Cc2ccccc2)c1 ?
KB-V1 MDR tox: inconclusive; PINK1 modulator: 1%; KB-3-1 cytotox: inactive; SW480 rereplic: -5%; MCF10A rerep: 44%[0.0737 µM]; PTAP TSG101 blk: -3%

How did COc1ccc(-c2nnc(N3CCCCC3)c3ccccc23)cc1 do in these assays?
KB-V1 MDR tox: 12µM*; PINK1 modulator: 5%; KB-3-1 cytotox: inconclusive; SW480 rereplic: -5%; MCF10A rerep: -14%; PTAP TSG101 blk: -6%

Results for COc1cccc(CN(C(=O)c2cccc(C)c2)C2CCS(=O)(=O)C2)c1 (stereo not given) ?
KB-V1 MDR tox: inactive; PINK1 modulator: -2%; KB-3-1 cytotox: inactive

What do the screens show for `O=C(NCCCc1ccccc1)c1ccccc1O`?
KB-V1 MDR tox: inconclusive; KB-3-1 cytotox: inactive; SW480 rereplic: inconclusive; MCF10A rerep: 15µM*; PTAP TSG101 blk: -9%

Results for c1ccc2c(c1)nc(N1CCOCC1)c1c3ccccc3[nH]c21 ?
KB-V1 MDR tox: 21µM*; PINK1 modulator: -8%[38.3 µM]; KB-3-1 cytotox: inactive; SW480 rereplic: inconclusive; MCF10A rerep: 3.7µM*; PTAP TSG101 blk: -3%

What do the screens show for `COc1ccc(NC(=O)C2Cc3c(-c4cccc(C(C)=O)c4)ccnc3O2)cc1OC` (stereo not given)?
KB-V1 MDR tox: 9.2µM*; PINK1 modulator: 10%; KB-3-1 cytotox: 5.2µM*

Results for CC(C)N1CCN(c2ccc(OCC3COC(Cn4cncn4)(c4ccc(Cl)cc4Cl)O3)cc2)CC1 (stereo not given) ?
KB-V1 MDR tox: 1.2µM*; PINK1 modulator: -5%; KB-3-1 cytotox: inconclusive; SW480 rereplic: inconclusive; MCF10A rerep: inconclusive; PTAP TSG101 blk: -1%

How did O=C(NCCc1ccccc1)c1cc(-c2ccccc2)c(N2CCOCC2)s1 do in these assays?
KB-V1 MDR tox: inactive; PINK1 modulator: 1%; KB-3-1 cytotox: inactive; SW480 rereplic: 1%; MCF10A rerep: inconclusive; PTAP TSG101 blk: -2%

What do the screens show for `CC(=O)c1ccc(Nc2cc(C)nc3c(C)cccc23)cc1`?
KB-V1 MDR tox: 2.9µM*; PINK1 modulator: 6%; KB-3-1 cytotox: inactive; SW480 rereplic: 1.2µM*; MCF10A rerep: 23µM*; PTAP TSG101 blk: -1%

What do the screens show for `O=C(NCc1ccco1)c1ccc2c(=O)n(Cc3ccco3)c(SCC(=O)N3CCCC3)nc2c1`?
KB-V1 MDR tox: inactive; PINK1 modulator: 6%[38.3 µM]; KB-3-1 cytotox: inactive; SW480 rereplic: 14%; MCF10A rerep: 5%; PTAP TSG101 blk: 5%

Results for Cc1cccc(N2CCN(C(=O)c3ccc(N4CCCC4=O)cc3)CC2C)c1 (stereo not given) ?
KB-V1 MDR tox: inactive; PINK1 modulator: -1%; KB-3-1 cytotox: inactive; SW480 rereplic: -10%; MCF10A rerep: 2%; PTAP TSG101 blk: -6%

What do the screens show for `Cc1ccc(Cl)cc1N1CCN(C(=O)Cn2cnc3onc(-c4ccc(F)cc4)c3c2=O)CC1`?
KB-V1 MDR tox: inactive; PINK1 modulator: -4%; KB-3-1 cytotox: inactive

Results for Cc1c(C(=O)Nc2ccccc2Cl)oc2ccc(S(=O)(=O)N3CCCCC3)cc12 ?
KB-V1 MDR tox: inactive; PINK1 modulator: 0%; KB-3-1 cytotox: inactive

What do the screens show for `Cc1cc(NC(=O)CSc2nc(-c3ccco3)cc(C(F)(F)F)n2)n(-c2ccccc2)n1`?
KB-V1 MDR tox: 4.1µM*; PINK1 modulator: 8%; KB-3-1 cytotox: 5.8µM*; SW480 rereplic: inconclusive; MCF10A rerep: 10µM*; PTAP TSG101 blk: -1%

How did CCS(=O)(=O)N1Cc2ccccc2CC1C(=O)Nc1nc2ccc(C)cc2s1 (stereo not given) do in these assays?
KB-V1 MDR tox: 7.3µM*; PINK1 modulator: 2%; KB-3-1 cytotox: inconclusive; SW480 rereplic: -215%; MCF10A rerep: 9%; PTAP TSG101 blk: 1%

Results for Cn1nc(C(C)(C)C)cc1C(=O)N1CCCCC1c1cc(C(=O)NCc2ccccc2)no1 (stereo not given) ?
KB-V1 MDR tox: 9.2µM*; PINK1 modulator: 2%; KB-3-1 cytotox: inconclusive

How did CNC(=O)C1CCC(Cn2c(=O)c3sccc3n(CC(=O)Nc3ccc(C)c(F)c3)c2=O)CC1 (stereo not given) do in these assays?
KB-V1 MDR tox: inconclusive; PINK1 modulator: 1%; KB-3-1 cytotox: inactive

How did COc1ccccc1CNC(=O)[C@H](C)NC(=O)[C@@H]1Cc2ccccc2CN1 do in these assays?
KB-V1 MDR tox: inactive; PINK1 modulator: 0%; KB-3-1 cytotox: inactive; SW480 rereplic: inconclusive; MCF10A rerep: 1%; PTAP TSG101 blk: -4%

What do the screens show for `Cc1cc[n+](CCC2CCCCC2)c2ccccc12`?
KB-V1 MDR tox: inactive; KB-3-1 cytotox: 2.1µM*

Results for O=C(N/N=C/c1ccccn1)c1ccc(Br)o1 ?
KB-V1 MDR tox: inactive; PINK1 modulator: 0%; KB-3-1 cytotox: inactive; SW480 rereplic: -5%; MCF10A rerep: 19%; PTAP TSG101 blk: -7%

Results for c1ccc2c(c1)Sc1ccccc1N2CCN1CCCC1 ?
SW480 rereplic: 3%; MCF10A rerep: 7%

How did OC(COc1ccccc1)CN1CCCC1 (stereo not given) do in these assays?
KB-V1 MDR tox: inactive; PINK1 modulator: 1%; KB-3-1 cytotox: inactive; SW480 rereplic: -23%; MCF10A rerep: -3%; PTAP TSG101 blk: 2%

How did O=C(/C=C/c1cccc2ccccc12)c1ccncc1 do in these assays?
KB-V1 MDR tox: 2.6µM*; PINK1 modulator: -2%; KB-3-1 cytotox: 2.9µM*; SW480 rereplic: inconclusive; MCF10A rerep: 12µM*; PTAP TSG101 blk: -1%

What do the screens show for `CCN(CC)c1ccc2cc(C(C)=O)c(=O)oc2c1`?
KB-V1 MDR tox: inactive; PINK1 modulator: 0%; KB-3-1 cytotox: inactive; SW480 rereplic: 21µM*; MCF10A rerep: 10µM*; PTAP TSG101 blk: inconclusive

How did Cc1cccc(C)c1NC(=O)COC(=O)c1cc(-c2cccnc2)nc2ccccc12 do in these assays?
KB-V1 MDR tox: inactive; PINK1 modulator: inconclusive; KB-3-1 cytotox: inactive; SW480 rereplic: 0%; MCF10A rerep: 12µM*; PTAP TSG101 blk: -2%

How did CCc1nc2ccccc2c(C(=O)OCc2nc3ccccc3c(=O)[nH]2)c1C do in these assays?
KB-V1 MDR tox: inconclusive; PINK1 modulator: 9%; KB-3-1 cytotox: inconclusive; SW480 rereplic: 12µM*; MCF10A rerep: 21µM*; PTAP TSG101 blk: 0%
